The results in this text go back to PubChem BioAssay (EPA / NIEHS).

One may read the AC50 as the midpoint of the concentration-response curve, whichever way the signal moves.

Results filed as inconclusive are left out. The source made the active and inactive calls. The calls were made as follows: active = hit-call score of the fitted dose curve at least 0.9, where 1 is the maximum; inconclusive = response in the unintended direction; inactive = score below 0.9.

The target of experiment [1] is Androgen Receptor/SRC-1 Co-activator, AR (gene 367) (UniProt P10275). The experiment can be described thus: OT_AR_ARSRC1_0960: Odyssey Thera (OT) 16-hour HEK293T Protein-Complementation Assay for Androgen Receptor/SRC-1 Co-activator (AID 2283353).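 Also: actives raise the signal above DMSO so potency reflects increased AR and SRC-1 complex.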 In short, it runs like this:
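HEK293T cells stably expressing AR and SRC-1 fused to Venus YFP fragments, imaged 16 h after dosing. Nuclear/cytoplasmic fluorescence ratio at 488 nm from at least 400 cells per image; gain of signal relative to DMSO.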

Experiment [2] shares this target. The experiment can be described thus: OT_AR_ARSRC1_0480: Odyssey Thera (OT) 8-hour HEK293T Protein-Complementation Assay for Androgen Receptor/SRC-1 Co-activator (AID 2283354).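 Also: hits raise the complementation signal above DMSO so AC50 marks enhancers.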 Put shortly:
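Measures AR/SRC-1 binding by Venus YFP fragment complementation in HEK293T stable lines at 8 h post-dose. Imaging quantifies the 488nm nucleus/cytoplasm ratio in ≥400 cells; DMSO defines baseline.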

The target in experiment [3] is Estrogen receptor (Homo sapiens) + Estrogen receptor beta (Homo sapiens) (UniProt P03372+Q92731). The experiment can be described thus: OT_ER_ERaERb_1440: Odyssey Thera (OT) 24-hour HEK293T Protein-Complementation Assay for Estrogen Receptor-alpha/-beta Homodimer (AID 2283356).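 Also: heteromer of ER alpha and ER beta binding domains; hits raise reporter fluorescence and both agonists and antagonists give an increase.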 Put shortly:
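Stable HEK293T PCA line, ERα LBD 310-547 + ERβ LBD 263-489 fused to reporter fragments; 24 h treatment; fluorescence read by laser scanning cytometry; positive fitting direction relative to DMSO.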

The target in experiment [4] is Estrogen receptor beta (Homo sapiens) (UniProt Q92731). The experiment can be described thus: OT_ER_ERbERb_0480: Odyssey Thera (OT) 8-hour HEK293T Protein-Complementation Assay for Estrogen Receptor-beta/-beta Homodimer (AID 2283357).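 Also: active means signal gain over DMSO baseline.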 Put shortly: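 Cells (HEK293T, stable ER-beta LBD PCA pair) are treated 8 hours, fixed and Draq5-stained; signal is fluorescence intensity increase relative to vehicle, fitted in the gain direction.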

The next experiment has as its target PGR (gene 5241) (UniProt P06401). The experiment in a line: NVS_NR_hPR: NovaScreen (NVS) Nuclear Receptor Binding Assay for human Progestron Receptor (PR) (AID 2283360).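 Also: active means loss of bound radioligand signal versus DMSO baseline.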 In short, it runs like this: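 T47D lysate; tritiated or iodinated radioligand; scintillation count at 18 h. DMSO = negative control/baseline. Primary: 25 uM, duplicate. Secondary: concentration series for actives.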

The target in experiment [5] is Glucocorticoid receptor (Homo sapiens) (UniProt P04150). The experiment in a line: NVS_NR_hGR: NovaScreen (NVS) Nuclear Receptor Binding Assay for human Glucocorticoid Receptor (GR) (AID 2283363). In short, it runs like this: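 Competitive displacement of a labelled ligand was measured on cell-free receptor preparations after 16 h exposure. Initial testing used 25 uM in duplicate with plate controls; confirmed actives went into concentration series.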

For experiment [6], the target named is Peroxisome proliferator-activated receptor gamma (Homo sapiens) (UniProt P37231). The experiment can be described thus: NVS_NR_hPPARg: NovaScreen (NVS) Nuclear Receptor Binding Assay for human Peroxisome Proliferator-activated Receptor gamma (PPARg) (AID 2283370). Put shortly: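 Chemicals were tested first in duplicate at 25 uM, then in concentration series if active. Binding to cell-free PPARg protein was measured by fluorescence polarization after 2 h, with loss of signal scored against DMSO.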

For experiment [7], the target named is Nuclear receptor subfamily 1 group I member 2 (Homo sapiens) (UniProt O75469). The experiment in a line: NVS_NR_hPXR: NovaScreen (NVS) Nuclear Receptor Binding Assay for human Pregnane X Receptor (PXR) (AID 2283365).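 Also: a drop in FRET signal versus DMSO baseline means the compound binds.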 In short, it runs like this:
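Human PXR protein, cell-free; compound added, incubated 2 h, TR-FRET read. Signal decrease vs DMSO = binding. Screened 25 uM duplicate, actives re-run as dilution series.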

For experiment [8], the system named is guinea pig Dopamine Transporter (DAT), gene 100714898. The experiment can be described thus: NVS_TR_gDAT: NovaScreen (NVS) Transporter Assay for guinea pig Dopamine Transporter (DAT) (AID 2283369).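 Also: active compounds lower bound radioligand signal relative to DMSO.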 Put shortly: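 Scintillation counts of filter-retained radioligand report binding to guinea pig striatal membranes after 2 h. Activity scored as signal loss relative to DMSO, first at 25 uM in duplicate, then in concentration series to 50 uM.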

The target of experiment [9] is human Dopamine Transporter (DAT), SLC6A3 (gene 6531) (UniProt Q01959). The experiment can be described thus: NVS_TR_hDAT: NovaScreen (NVS) Transporter Assay for human Dopamine Transporter (DAT) (AID 2283374).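 Also: activity means loss of bound radioligand signal relative to DMSO.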 In short, it runs like this: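 Test chemicals were first screened in duplicate at 25 uM, with actives retested as concentration series. Displacement of a specific radioligand from cell-free human dopamine transporter was measured after 1 h by filtration and scintillation counting.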

Experiment [10] deals with human Norepinephrine Transporter (NET), SLC6A2 (gene 6530) (UniProt P23975). The experiment in a line: NVS_TR_hNET: NovaScreen (NVS) Transporter Assay for human Norepinephrine Transporter (NET) (AID 2283377).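 Also: cell-free membrane protein extracted from CHO cells expressing human NET.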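 As to AC50: displacement of radioligand from human NET seen as loss of scintillation signal.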 In short, it runs like this: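 Scintillation counts of filter-retained radioligand served as the readout, taken 1 h post-dosing in a cell-free CHO-derived system. Test chemicals ran first at 25 uM in duplicate; confirmed hits were retested across concentrations.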

Experiment [11] concerns the target guinea pig Sigma Receptor, Non-selective Binding, SIGMAR1 (gene 100135589) (UniProt Q60492). The experiment can be described thus: NVS_OR_gSIGMA_NonSelective: NovaScreen (NVS) Nuclear Receptor Binding Assay for guinea pig Sigma Receptor, Non-selective Binding (AID 2283367). Put shortly:
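gp brain membr., radioligand displacement, 1 h, filtration + scint. counting; DMSO = baseline; 25 uM x2 primary, conc.-response confirm.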

The target of experiment [12] is Retinoic acid receptor alpha (Homo sapiens) (UniProt P10276). The experiment can be described thus: NVS_NR_hRAR_Antagonist: NovaScreen (NVS) Nuclear Receptor Binding Assay for human Retinoic Acid Alpha Receptor Antagonism (RAR) (AID 2283358). Put shortly:
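TR-FRET, cell-free, antagonist format; 2 h incubation after dosing; DMSO = baseline; signal loss fitted; 25 uM duplicate primary, then conc. series.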

Experiment [13] addresses mouse Estrogen Receptor alpha (Era), Esr1 (gene 13982) (UniProt P19785). The experiment can be described thus: NVS_NR_mERa: NovaScreen (NVS) Nuclear Receptor Binding Assay for mouse Estrogen Receptor alpha (Era) (AID 2283378).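 Also: hit means loss of bound radioligand signal relative to DMSO.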 Put shortly:
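Extracted mouse Era incubated with tritiated or iodinated radioligand plus test chemical, 18 h. Bound fraction separated on filters, counted by scintillation. DMSO = negative control/baseline; duplicate single-point at 25 uM, then concentration-response follow-up.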

For experiment [14], the target named is rat Serotonin Transporter (SERT), Slc6a4 (gene 25553) (UniProt P31652). The experiment can be described thus: NVS_TR_rSERT: NovaScreen (NVS) Transporter Assay for rat Serotonin Transporter (SERT) (AID 2283375). Put shortly:
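Filtration-based radiodetection quantified loss of specific radioligand binding in rat forebrain membranes after 1 hour of chemical exposure, relative to DMSO. Chemicals were first tested in duplicate at 25 uM.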

Experiment [15] has as its target human Adenosine Transporter (Adot), SLC29A1 (gene 2030) (UniProt Q99808). The experiment in a line: NVS_TR_hAdoT: NovaScreen (NVS) Transporter Assay for human Adenosine Transporter (Adot) (AID 2283368). In short, it runs like this: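 U937-derived membranes, cell-free radioligand binding, filter scintillation 1 h after dosing. 25 uM duplicate screen; hits (e.g. 30% inhibition) run in concentration-response up to 50 uM; loss of signal versus DMSO.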

Sequence of PGR (gene 5241) (P06401 whole entry, looked up): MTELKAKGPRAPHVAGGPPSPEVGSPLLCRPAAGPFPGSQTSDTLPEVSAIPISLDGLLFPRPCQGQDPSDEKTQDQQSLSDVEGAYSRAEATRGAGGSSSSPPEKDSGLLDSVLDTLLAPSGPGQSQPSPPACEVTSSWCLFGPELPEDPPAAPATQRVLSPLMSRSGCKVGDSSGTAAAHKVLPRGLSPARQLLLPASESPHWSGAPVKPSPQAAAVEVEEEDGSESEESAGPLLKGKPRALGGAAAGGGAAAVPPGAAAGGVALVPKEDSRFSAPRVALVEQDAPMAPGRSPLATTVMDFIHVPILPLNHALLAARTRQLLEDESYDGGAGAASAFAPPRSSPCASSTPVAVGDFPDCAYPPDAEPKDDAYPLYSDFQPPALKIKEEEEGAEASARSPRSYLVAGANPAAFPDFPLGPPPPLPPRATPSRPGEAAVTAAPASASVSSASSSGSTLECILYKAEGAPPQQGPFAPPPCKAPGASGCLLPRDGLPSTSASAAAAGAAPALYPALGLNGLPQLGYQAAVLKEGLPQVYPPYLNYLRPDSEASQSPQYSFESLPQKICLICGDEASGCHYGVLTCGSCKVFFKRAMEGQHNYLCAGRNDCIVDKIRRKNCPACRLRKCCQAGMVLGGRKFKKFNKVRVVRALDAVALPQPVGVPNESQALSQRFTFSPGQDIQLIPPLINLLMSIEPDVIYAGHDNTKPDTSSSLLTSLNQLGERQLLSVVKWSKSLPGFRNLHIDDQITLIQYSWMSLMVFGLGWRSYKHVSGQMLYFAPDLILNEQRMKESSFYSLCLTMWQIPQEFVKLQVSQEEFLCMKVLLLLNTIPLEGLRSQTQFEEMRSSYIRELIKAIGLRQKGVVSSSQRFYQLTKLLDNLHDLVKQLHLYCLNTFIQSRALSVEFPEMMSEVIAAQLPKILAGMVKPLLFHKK
Sequence of Peroxisome proliferator-activated receptor gamma (Homo sapiens) (P37231 whole entry, looked up): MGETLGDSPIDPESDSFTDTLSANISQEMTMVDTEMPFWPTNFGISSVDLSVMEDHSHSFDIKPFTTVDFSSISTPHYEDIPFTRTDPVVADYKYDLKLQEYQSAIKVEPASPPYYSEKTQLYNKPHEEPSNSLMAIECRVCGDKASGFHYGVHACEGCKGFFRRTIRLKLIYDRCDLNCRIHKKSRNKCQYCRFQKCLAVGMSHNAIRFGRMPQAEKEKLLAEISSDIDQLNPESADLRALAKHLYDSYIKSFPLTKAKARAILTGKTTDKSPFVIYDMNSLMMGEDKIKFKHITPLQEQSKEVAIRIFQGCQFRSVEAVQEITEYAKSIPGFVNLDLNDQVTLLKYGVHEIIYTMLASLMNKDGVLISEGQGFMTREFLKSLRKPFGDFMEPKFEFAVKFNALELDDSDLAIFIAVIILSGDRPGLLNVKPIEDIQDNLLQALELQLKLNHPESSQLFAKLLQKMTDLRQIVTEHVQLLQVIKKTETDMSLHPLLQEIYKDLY
Sequence of Glucocorticoid receptor (Homo sapiens) (P04150 whole entry, looked up): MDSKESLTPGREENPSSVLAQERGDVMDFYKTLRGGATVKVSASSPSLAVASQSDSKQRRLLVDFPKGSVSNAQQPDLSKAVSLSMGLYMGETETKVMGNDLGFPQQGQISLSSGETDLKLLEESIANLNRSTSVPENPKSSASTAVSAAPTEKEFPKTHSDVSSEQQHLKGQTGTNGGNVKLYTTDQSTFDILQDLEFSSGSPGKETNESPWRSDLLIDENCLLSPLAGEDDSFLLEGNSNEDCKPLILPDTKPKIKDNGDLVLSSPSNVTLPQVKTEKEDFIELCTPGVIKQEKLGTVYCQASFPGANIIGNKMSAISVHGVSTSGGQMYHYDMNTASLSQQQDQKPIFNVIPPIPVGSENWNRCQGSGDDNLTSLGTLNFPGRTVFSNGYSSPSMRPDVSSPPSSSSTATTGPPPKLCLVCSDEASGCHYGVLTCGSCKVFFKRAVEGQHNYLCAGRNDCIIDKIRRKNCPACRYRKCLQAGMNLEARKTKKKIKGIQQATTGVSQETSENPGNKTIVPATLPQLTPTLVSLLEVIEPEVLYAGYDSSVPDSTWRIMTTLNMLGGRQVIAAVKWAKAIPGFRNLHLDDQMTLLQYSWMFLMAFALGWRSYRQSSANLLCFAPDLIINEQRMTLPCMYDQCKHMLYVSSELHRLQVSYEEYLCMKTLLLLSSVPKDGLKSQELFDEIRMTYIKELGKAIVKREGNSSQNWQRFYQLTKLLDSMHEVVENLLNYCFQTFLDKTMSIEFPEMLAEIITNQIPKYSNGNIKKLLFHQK
Sequence of Nuclear receptor subfamily 1 group I member 2 (Homo sapiens) (O75469 whole entry, looked up): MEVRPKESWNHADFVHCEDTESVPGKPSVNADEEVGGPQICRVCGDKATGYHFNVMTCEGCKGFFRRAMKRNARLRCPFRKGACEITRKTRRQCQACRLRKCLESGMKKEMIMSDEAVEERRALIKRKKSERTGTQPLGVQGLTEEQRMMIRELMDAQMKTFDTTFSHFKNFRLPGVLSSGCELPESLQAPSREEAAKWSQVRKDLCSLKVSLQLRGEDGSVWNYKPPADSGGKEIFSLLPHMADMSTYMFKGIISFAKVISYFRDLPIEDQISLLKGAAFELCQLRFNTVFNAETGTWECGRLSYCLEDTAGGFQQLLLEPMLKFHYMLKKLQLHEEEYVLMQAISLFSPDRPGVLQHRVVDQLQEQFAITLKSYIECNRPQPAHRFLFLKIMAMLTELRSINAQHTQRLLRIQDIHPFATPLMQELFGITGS
Sequence of human Dopamine Transporter (DAT), SLC6A3 (gene 6531) (Q01959 whole entry, looked up): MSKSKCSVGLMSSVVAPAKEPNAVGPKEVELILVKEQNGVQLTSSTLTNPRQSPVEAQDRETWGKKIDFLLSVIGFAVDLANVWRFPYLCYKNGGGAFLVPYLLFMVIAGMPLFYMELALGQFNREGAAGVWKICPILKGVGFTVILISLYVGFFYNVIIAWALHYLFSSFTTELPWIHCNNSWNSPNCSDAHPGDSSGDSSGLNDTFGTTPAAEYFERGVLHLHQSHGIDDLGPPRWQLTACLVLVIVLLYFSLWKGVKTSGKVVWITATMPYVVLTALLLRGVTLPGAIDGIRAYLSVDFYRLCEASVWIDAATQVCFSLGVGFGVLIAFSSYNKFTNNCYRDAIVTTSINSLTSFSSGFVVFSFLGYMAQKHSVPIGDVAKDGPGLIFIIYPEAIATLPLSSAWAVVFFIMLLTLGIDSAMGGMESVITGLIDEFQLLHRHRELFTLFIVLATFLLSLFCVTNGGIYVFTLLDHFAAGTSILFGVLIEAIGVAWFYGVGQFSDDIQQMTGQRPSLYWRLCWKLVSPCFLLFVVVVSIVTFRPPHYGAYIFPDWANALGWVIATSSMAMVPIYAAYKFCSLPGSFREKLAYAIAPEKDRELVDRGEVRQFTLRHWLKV
Sequence of Estrogen receptor beta (Homo sapiens) (Q92731 whole entry, looked up, the tested form may be a part): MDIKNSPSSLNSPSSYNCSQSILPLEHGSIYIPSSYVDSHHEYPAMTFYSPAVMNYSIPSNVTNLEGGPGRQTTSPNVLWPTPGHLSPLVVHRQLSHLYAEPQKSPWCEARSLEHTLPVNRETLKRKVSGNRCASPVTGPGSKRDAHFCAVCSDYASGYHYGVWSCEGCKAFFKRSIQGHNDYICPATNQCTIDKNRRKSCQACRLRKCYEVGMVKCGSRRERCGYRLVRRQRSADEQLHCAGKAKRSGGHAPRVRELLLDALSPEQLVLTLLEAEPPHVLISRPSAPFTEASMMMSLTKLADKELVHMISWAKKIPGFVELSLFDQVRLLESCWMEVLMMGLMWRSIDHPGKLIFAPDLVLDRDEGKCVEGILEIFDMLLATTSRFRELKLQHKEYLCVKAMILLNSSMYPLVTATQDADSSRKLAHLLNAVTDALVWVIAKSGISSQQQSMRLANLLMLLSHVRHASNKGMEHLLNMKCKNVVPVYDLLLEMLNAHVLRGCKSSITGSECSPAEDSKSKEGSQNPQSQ
Sequence of human Norepinephrine Transporter (NET), SLC6A2 (gene 6530) (P23975 whole entry, looked up): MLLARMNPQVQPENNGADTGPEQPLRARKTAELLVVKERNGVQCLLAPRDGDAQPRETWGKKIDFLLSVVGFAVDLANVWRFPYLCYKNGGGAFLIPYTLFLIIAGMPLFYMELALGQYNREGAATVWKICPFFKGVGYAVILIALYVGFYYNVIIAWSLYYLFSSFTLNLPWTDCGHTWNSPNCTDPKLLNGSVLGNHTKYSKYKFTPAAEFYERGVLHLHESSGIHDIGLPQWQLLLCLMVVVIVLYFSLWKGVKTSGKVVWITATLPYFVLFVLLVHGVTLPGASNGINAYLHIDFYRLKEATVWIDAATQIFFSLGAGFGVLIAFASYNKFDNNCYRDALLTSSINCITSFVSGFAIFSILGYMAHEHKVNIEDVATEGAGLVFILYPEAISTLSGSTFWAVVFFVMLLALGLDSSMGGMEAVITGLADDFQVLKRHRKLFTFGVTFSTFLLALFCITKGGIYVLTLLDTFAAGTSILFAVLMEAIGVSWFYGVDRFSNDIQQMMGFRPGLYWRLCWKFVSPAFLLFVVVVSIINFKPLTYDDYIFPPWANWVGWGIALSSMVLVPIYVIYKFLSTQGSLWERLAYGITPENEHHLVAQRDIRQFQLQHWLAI
Sequence of guinea pig Sigma Receptor, Non-selective Binding, SIGMAR1 (gene 100135589) (Q60492 whole entry, looked up): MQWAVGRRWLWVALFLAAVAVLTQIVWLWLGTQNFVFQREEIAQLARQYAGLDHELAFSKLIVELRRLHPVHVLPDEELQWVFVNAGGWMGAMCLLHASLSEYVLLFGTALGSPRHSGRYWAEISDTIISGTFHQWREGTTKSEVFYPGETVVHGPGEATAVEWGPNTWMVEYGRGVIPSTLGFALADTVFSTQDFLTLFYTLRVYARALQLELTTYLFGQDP

With `COCCOC[C@H](CC1(C(=O)NC2CCC(C(=O)O)CC2)CCCC1)C(=O)Oc1ccc2c(c1)CCC2` (stereo partly drawn), the result (in [1]; in experiment [2]; in [3]; in experiment [4]; with PGR (gene 5241)) was inactive.
In the case of `COc1cc(-c2nc(NC(=O)c3cc4cc(C)cc(C)c4n3CC(=O)O)sc2CCC2CCCCC2)c(OC)cc1Cl`, the AC50 in [1] is 10.5 µM (active); in experiment [2], 49.1 µM (active); in experiment [6] it was 0.181 µM (active). The result in experiment [3], in experiment [4] and in experiment [5] was inactive.
As for `Cc1cccc(C)c1O`, the compound was classed as inactive in experiment [1], in experiment [2], in [3], in experiment [4], in [7] and in experiment [6].
On to `COCCOCCOC`, for which the call in experiment [1], in experiment [3] and in experiment [4] was inactive.
For the compound `CC=Cc1ccc(O)c(OC)c1`, the AC50 in [8] is 16.6 µM (active); in experiment [9], 8.8 µM (active). Further, in experiment [6], the compound was called inactive.
Regarding `CC1(C)CC(N=C=O)CC(C)(CN=C=O)C1` (stereo not drawn), the AC50 in the experiment with PGR (gene 5241) is 11.7 µM (active); in experiment [10], 9.14 µM (active). For the same compound, the outcome in [9] was inactive.
In the case of `CCCCN(CCCC)CCCC`, the result in experiment [3] and in experiment [4] was inactive. Moreover, in experiment [9], the concentration at half-maximal activity (AC50) is 16.7 µM (active).
With `NC(=O)Cn1c(=O)cc(CCN2CCN(c3nccc4sccc34)CC2)c2ccc(F)cc21`, the AC50 in experiment [11] was 2.1 µM (active).
On to `CC(CO)OC(C)CO` (stereo not drawn) (tested in a mixture with another compound), for which the outcome in experiment [7] was inactive.
As for `CCCCc1ccc2c(n1)[C@@H](c1ccc(OC)cc1C[C@H](C)C(=O)O)[C@H](C(=O)O)[C@H]2c1ccc2c(c1)OCO2`, the result in experiment [3] and in experiment [5] was inactive. Moreover, the AC50 in experiment [6] was 5.46 µM (active).
As to `Cc1oc(-c2ccccc2)nc1CCOc1cccc2c1ccn2CCC(=O)O`, the outcome in experiment [3] was inactive. The values for the AC50 in [11] and in [6] were 11 µM (active) and 2.27 µM (active), respectively.
For `Cc1ccc2ncccc2c1`, the result in [12] and in [9] was inactive.
In the case of `COC(=O)c1ccc(O)cc1`, the AC50 was 74.6 µM (active) in [3] and 63.3 µM (active) in experiment [4]. For the same compound, the call (in the experiment with PGR (gene 5241); in experiment [9]; in experiment [13]) was inactive.
On to `CNCc1cc(F)ccc1Oc1ccc(Cl)c(Cl)c1`, for which the outcome (in experiment [3]; in [4]; with PGR (gene 5241)) was inactive. In addition, the AC50 in experiment [14] was 0.00346 µM (active).
For `Nc1ccc(S(=O)(=O)c2ccc(N)cc2)cc1`, the outcome (with PGR (gene 5241); in experiment [10]) was inactive. Besides, the figures for the AC50 in experiment [8] and in experiment [9] were 25 µM (active) and 3.85 µM (active), respectively.
As for `Cc1c(C(=O)O)c(O)cc2c1C(=O)c1c(O)c([C@@H]3O[C@H](CO)[C@@H](O)[C@H](O)[C@H]3O)c(O)c(O)c1C2=O`, the outcome in experiment [3], in [4], in [8], in [9] and in experiment [14] was inactive.
As for `CC(=O)OC/C=C(\C)CCC=C(C)C`, the compound was classed as inactive in [7] and in [6].
For the compound `CC(=O)C(C)=CC1C(C)=CCCC1(C)C` (stereo not drawn), the result in experiment [6] and in [13] was inactive.
As for `FC(F)(F)C(F)(F)C(F)(F)C(F)(F)C(F)(F)C(F)(F)CCI`, the result in experiment [12] and in experiment [7] was inactive. For the same compound, in experiment [11], the AC50 was 3.3 µM (active).
Consider `CCCCC(CC)COC(=O)CC(C(=O)OCC(CC)CCCC)S(=O)(=O)O` (stereo not drawn), for which the result in experiment [3] was inactive. For the same compound, the AC50 is 18.7 µM (active) with PGR (gene 5241); 5.89 µM (active) in [5]; 1.03 µM (active) in experiment [7]; 19.1 µM (active) in [15]; 20.6 µM (active) in experiment [8]; 0.221 µM (active) in experiment [6]. In addition, the AC50 in experiment [9] was 8.14 µM (active); in [10] it was 10.2 µM (active).
